# Source: PubChem
# DRD3 agonist = agonists of human D3 dopamine receptor; P35462; D3R DiscoveRx beta-arrestin cells, luminescence, 90 min; max activation, %; 0.58% of 410,000 active; AID 652048; in the data active = max activation above about 30%; note: 0% is about no effect
# Target sequence (P35462 whole entry, looked up): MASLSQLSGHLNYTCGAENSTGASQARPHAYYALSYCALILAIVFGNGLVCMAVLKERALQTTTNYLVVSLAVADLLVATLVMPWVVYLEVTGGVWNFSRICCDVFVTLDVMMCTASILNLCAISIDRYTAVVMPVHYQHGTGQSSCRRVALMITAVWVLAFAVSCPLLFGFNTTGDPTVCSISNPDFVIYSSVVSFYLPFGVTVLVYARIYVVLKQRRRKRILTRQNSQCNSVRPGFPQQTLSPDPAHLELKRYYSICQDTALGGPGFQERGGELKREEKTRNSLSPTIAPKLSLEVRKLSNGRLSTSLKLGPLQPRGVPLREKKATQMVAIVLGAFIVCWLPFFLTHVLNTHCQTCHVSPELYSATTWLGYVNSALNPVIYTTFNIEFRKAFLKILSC
#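 Agonist-mode cell screen: cells plated at 1500/well and incubated overnight at 37 °C, then exposed to library compounds for 90 min at 37 °C. Detection reagent was added for 30–60 min at room temperature, and luminescence was read.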
# KB-V1 MDR tox = kills drug-selected multidrug resistant KB-V1 cells; Potency, µM (doses to about 46.1 µM), most hits filed as cytotoxic; KB-V1 MDR cells viability, CellTiter-Glo, 72 h; 3.4% of 400,000 active; AID 1347076; note: potency is the fitted concentration of half-maximal effect; % is set by controls: 0 for no effect and ±100 for the full control effect; nearly all actives have a fitted effect of over 60% in size
#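 KB-V1 cells (P-gp-expressing MDR subline of KB-3-1) in phenol-red-free DMEM with 10% FBS were exposed to library compounds over a concentration series for 72 h at 37 degrees C. Viability read by CellTiter-Glo luminescence; concentration-effect curves fitted after normalization.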
# DRD3 antagonist = blocks the human D3 dopamine receptor. P35462. D3R cells, DiscoveRx beta-arrestin luminescence, antagonist mode; active compounds read low. max response, negative = inhibition, %. 2.5% of 360,000 active. AID 652054; in the data active = max response below about -50%; inconclusive = no clear call, values can overlap the other calls; note: % is set by controls: 0 for no effect and ±100 for the full control effect
#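 Cells expressing the human receptor were seeded at 1500 cells/well, incubated overnight at 37 degrees C in 5% CO2, then exposed to library compounds with dopamine controls for 90 minutes at 37 degrees C before luminescent detection.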
# KB-3-1 cytotox = KB-3-1 parental cell cytotoxicity. KB-3-1 viability, CellTiter-Glo ATP luminescence, 72 h. 1.4% of 400,000 active. Potency, µM (series often up to 46.1 µM), most hits filed as cytotoxic; note: potency is the fitted concentration of half-maximal effect; % is set by controls: 0 for no effect and ±100 for the full control effect; nearly all actives have a fitted effect of over 60% in size
#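 Parental KB-3-1 viability, qHTS format: 72 h compound exposure, 37 °C; CellTiter-Glo; media-only wells and DMSO plates as controls; concentration-effect fits on corrected data.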
# MCF10A rerep = induces DNA re-replication in MCF 10a normal breast cells; MCF 10A DNA re-replication, Hoechst nuclear intensity, 48 h; Potency, µM (doses to about 46.1 µM), without a hit: top-dose activity, positive = re-replication, actives largely listed as activators; 2.9% of 350,000 active; AID 624296; note: potency is the fitted concentration of half-maximal effect; % of control where 0% means no effect; nearly all actives have a fitted effect of over 50% in size
# SW480 rerep = DNA re-replication induction in SW480 cells. SW480 DNA re-replication, Hoechst DNA content imaging, 48 h. Potency, µM (titrated, usually from 46.1 µM), for inactives: top-dose re-replication activation, most hits filed as activators. 1.8% of 340,000 active. AID 624297; note: potency is the fitted concentration of half-maximal effect; % of control where 0% means no effect; nearly all actives have a fitted effect of over 55% in size
#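 Compounds, transferred as 23 nL by pin tool, were incubated with cells for 48 hr; DNA content per nucleus was then quantified by Hoechst staining and fluorescence plate imaging.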
# * hit, by the source's call; i = inactive; ? = inconclusive; . = no result shown; [ ] = remark or other dose. The list is not random: actives were taken first. Their share in the collection is about 8.9%. Unless noted, calls come from the whole dose curve; as a rule, active = well fitted curve in the direction sought with a large enough effect; inconclusive = small, poorly fitted or top-dose-only effect, or another doubt; inactive = no such curve, though single readings can be large; an effect the other way counts as inactive or inconclusive.
SMILES,DRD3 agonist,KB-V1 MDR tox,DRD3 antagonist,KB-3-1 cytotox,MCF10A rerep,SW480 rerep
C=CCOc1nc2c(c(=O)n(C)c(=O)n2C)n1Cc1ccccc1,16.9,8.2µM*,-5.7,?,-1.3%,?
O=C(O)c1cccc2c1C(=O)c1ccccc1C2=O,2.4,i,1.5,i,-0.3%,-3.4%
NC(=O)c1c(N)[nH]c(C(=O)c2ccccc2)c1-c1ccccc1Br,-6.2,i,-52.0*,i,.,.
CCOc1ccc(CCn2c3c(c(=O)[nH]c2=O)C(NC(=O)c2ccccc2)(C(F)(F)F)C(=O)N3)cc1OCC (centres undefined),-7.4,i,.,i,.,.
COc1ccccc1CNC(=O)CCC(=O)N1Cc2ccccc2Oc2ncccc21,4.4,i,.,i,.,.
COc1ccc(N2CCN(C(CNS(=O)(=O)c3c(C)cc(C)cc3C)c3ccco3)CC2)cc1 (centres undefined),-1.9,.,.,.,.,.
Cc1ccc(OCC(=O)N2CCc3ccccc3C2)cc1,-3.1,i,-5.2,i,-1.9%,2.0%
CCOC(=O)c1c(C)[nH]c(C(=O)COC(=O)CCSc2ccccc2)c1C,-5.9,1.64µM*,5.7,?,28.6%,14.1%
COc1ccc(-c2nc3c(c(=O)n(C)c(=O)n3C)n2CC2CC(c3ccccc3)=NO2)cc1OC (centres undefined),7.1,5.8µM*,15.8,i,8.4%,0.6%
CC1CCN(CCCNC(=O)c2ccc(CSCc3cccc(Cl)c3)o2)CC1,-60.3,i,-62.0*,i,?,12.6%
CSc1nnc(-c2cc3c(s2)-c2ccccc2CC3)o1,3.6,?,31.7,i,?,-0.4%
CCCN1C(=O)c2ccccc2NC1c1ccc(OC)cc1O (centres undefined),0.0,5.8µM*,-3.9,?,?,2.7%
COCc1cc(C)nc(SCC[N+](C)(C)CC(=O)c2ccccc2)c1C#N,-10.9,i,-54.6*,i,-1.2%,-0.4%
CC1=C(C(N)=O)C(c2ccc(C(C)C)cc2)n2nc(SCc3ccccc3F)nc2N1 (centres undefined),-15.0,i,.,i,.,.
CCOc1cc(/C=C/c2ccc3cccc([N+](=O)[O-])c3n2)cc(Cl)c1O,-10.8,i,-9.8,i,26.1%,16.2%
O=C(CC12CC3CC(C1)CC(CC(=O)N1CCCC1)(C3)C2)N1CCCC1,0.9,14.6µM*,27.6,i,2.6%,-1.9%
Cc1cc(NC(=O)C(C)(C)Oc2ccc(Cl)cc2)cc(-c2nc3ncccc3o2)c1O,0.5,i,.,i,.,.
CCn1c(SCC(=O)N/N=C(/C)c2ccncc2)nc2ccccc21,4.5,i,14.3,i,-3.1%,2.0%
O=C(CN1CCN(c2cccc(C(F)(F)F)c2)CC1)N(C1CCCC1)C1CCS(=O)(=O)C1 (centres undefined),-3.5,20.6µM*,0.9,i,5.5%,-3.9%
COc1ccc(Nc2c3ccccc3nc3ccccc23)cc1,-8.4,?,-25.8,6.51µM*,-2.4%,23.1µM*
Cc1ccc(S(=O)(=O)NCCc2nnc3ccc(SCc4ccccc4C)nn23)cc1,-1.5,i,.,i,.,.
Cn1ncc2c(NNC(=O)Cc3ccccc3)ncnc21,-0.5,i,8.0,i,15.7%,-1.6%
CN(c1ccccc1)S(=O)(=O)c1ccc2c(c1)OCCO2,40.8*,i,-11.3,i,-6.4%,?
Oc1ccc(NCc2ccccc2OCc2ccc(Cl)cc2)cc1,-1.4,.,.,.,.,.
CCCN(CCC)CCNC(=O)C1CCN(Cc2nc(-c3ccc(Cl)cc3)oc2C)CC1,-7.3,?,-24.7,23.1µM*,-3.0%,8.2%
SMILES,DRD3 agonist,KB-V1 MDR tox,DRD3 antagonist,KB-3-1 cytotox,MCF10A rerep,SW480 rerep
Cc1ccc(OCCN2CCN(c3nc(NCc4ccco4)c4ccccc4n3)CC2)cc1,-25.8,16.4µM*,-78.4*,?,14.6µM*,?
CCOC(=O)c1c(N)sc(C(O)(C(F)(F)F)C(F)(F)F)c1-c1ccc(Cl)cc1,15.5,i,11.9,i,14.6µM*,?
O=c1[nH]c(COc2ccccc2)nc2ccccc12,-0.2,?,-2.0,i,?,?
Cc1cccc(Nc2c(-c3ccsc3)nc3nc(C)cc(C)n23)c1,-10.4,i,.,i,.,.
CN1CCc2ccccc2Cc2[nH]c3ccccc3c2CC1,-53.9,i,-110.3*,i,-18.5%,13.9%
O=C(Nc1ccccc1)c1ccc2nc(-c3ccco3)c(-c3ccco3)nc2c1,-1.4,?,-8.9,i,11.6µM*,18.4µM*
CCCN(CC)C(CC)C(=O)Nc1c(C)cccc1C (centres undefined),-9.8,.,.,.,.,.
CCc1sc(Nc2ccc(Cl)cc2)nc1-c1cc2cccc(OC)c2oc1=O,13.9,i,.,i,.,.
COCCN(CCOc1cc(C)cc(C)c1)Cc1ccc(Cl)cc1,-20.1,?,-21.5,i,18.4µM*,?
O=C(Nc1cccc([N+](=O)[O-])c1)c1ccncc1,-5.0,i,3.2,i,-0.8%,-2.8%
Cn1c(NCc2ccccc2)nc2cc(-c3ccccc3)sc2c1=O,0.8,i,-16.5,i,.,.
O=C1C(=C2CCc3ccccc32)Cc2ccccc21,-6.2,i,3.2,i,0.4%,-4.0%
CCN(CCCN(C)C)c1ccc(/C=C/c2ccnc3ccccc23)cc1,.,?,.,i,.,.
COc1ccc2[nH]c(=O)c(CN(Cc3cccs3)C(=S)Nc3cccc(C)c3)cc2c1,0.9,?,0.0,i,?,.
Cc1cccc(-n2ncc3c(NCc4ccccc4)ncnc32)c1,0.6,6.51µM*,17.2,3.26µM*,6.51µM*,16.4µM*
CC(C)(C)C1CCc2nc(NC(=O)COc3ccc(F)cc3)sc2C1 (centres undefined),-11.7,i,.,i,.,.
Cc1cc(C)c2c(=O)[nH]c(=O)n(Cc3ccccc3)c2n1,5.6,13µM*,10.8,i,26.7%,-9.3%
COCCCNC(=O)Cn1c(=O)n(-c2ccc(C)cc2)c(=O)c2c1c1cc(C)ccc1n2C,-8.7,i,.,i,.,.
Cc1ccc2occ(/C=N/NC(=O)c3ccccc3O)c(=O)c2c1,6.5,i,11.9,?,3.3%,18.4µM*
CCn1nc(C)c([N+](=O)[O-])c1C(=O)NNC(=O)c1ccc(Cl)cc1,-1.0,i,-5.6,i,?,-6.6%[9.22 µM]
